From PubChem BioAssay come the findings set out here.

Results with a measured potency or affinity are listed apart. Active and inactive are the calls of the source. No cut-off is given here; in the data, nearly all actives have IC50 up to about 0.98 µM.

For the test, the target named is Calcium-dependent protein kinase 1 (Plasmodium falciparum (isolate 3D7)) (UniProt P62344). The test is described as follows: PfCDPK1 kinase inhibitors, biochemical, TCAMS library (AID 1159585).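 Note: inhibitors leave more ATP so luminescence rises with inhibition.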 The conditions noted are these: recombinant PfCDPK1, Kinase-Glo ATP depletion luminescence.
Calcium-dependent protein kinase 1 (Plasmodium falciparum (isolate 3D7)), sequence (P62344 whole entry, looked up): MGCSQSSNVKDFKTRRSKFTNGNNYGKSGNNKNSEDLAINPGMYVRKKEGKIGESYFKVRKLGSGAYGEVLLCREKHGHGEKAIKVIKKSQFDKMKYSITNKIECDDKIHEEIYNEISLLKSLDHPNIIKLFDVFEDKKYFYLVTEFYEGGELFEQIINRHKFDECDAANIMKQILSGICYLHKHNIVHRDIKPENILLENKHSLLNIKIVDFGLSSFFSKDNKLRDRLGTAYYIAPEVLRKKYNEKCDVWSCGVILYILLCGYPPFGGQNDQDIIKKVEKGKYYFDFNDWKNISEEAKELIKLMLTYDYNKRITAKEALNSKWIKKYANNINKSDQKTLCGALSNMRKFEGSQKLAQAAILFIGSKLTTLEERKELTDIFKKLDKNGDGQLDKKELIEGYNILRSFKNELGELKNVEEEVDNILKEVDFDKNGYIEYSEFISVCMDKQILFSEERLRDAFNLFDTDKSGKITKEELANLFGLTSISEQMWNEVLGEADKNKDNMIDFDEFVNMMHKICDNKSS
As to `OC(CNc1ccnc(Nc2cccc(Cl)c2)n1)c1cccc(C(F)(F)F)c1` (stereo not given), the result was inactive.

With `CC1CN(Cc2cccc(-c3ccc(-c4nc5ccc(F)cc5[nH]4)cc3)c2)CC(C)O1` (stereo not given), the result was inactive.

Consider `COc1cc(F)c2ncc(Cl)c([C@H](O)CN3CCC(NCc4cc5c(cn4)OCCO5)CC3)c2c1`, for which the result was inactive.

For `COc1ccc2nc(C)cc(NN=Cc3ccccc3Cl)c2c1`, the outcome was inactive.

With `Cn1nccc1C(=O)NCCNCc1ccc(-c2ccc(-c3nc4ccc(C(F)(F)F)cc4[nH]3)cc2)cc1`, the result was inactive.

`COc1ccccc1C1CCN(C2CCC(NC(=O)/C=C/c3cc(F)cc(F)c3)CC2)CC1` (stereo not given): the outcome was inactive.

Consider `CN(C)CCCOc1ccc(CCCCc2ccc(Cl)cc2C(=O)c2ccccc2)cc1`, for which the outcome was inactive.

As for `O=C(C=Cc1ccc(C(=O)Nc2ccc(C3=NCCN3)cc2)cc1)Nc1ccc(C2=NCCN2)cc1`, the outcome was inactive.

Take `Cc1ccc2nc(C)cc(NC(=O)Nc3ccc(N(C)C)cc3)c2c1`: the outcome was inactive.

Turning to `CC(C)c1ccc(CN2CCCCC(NC(=O)c3cc(-c4ccccc4Cl)cs3)C2)cc1` (stereo not given), the outcome was inactive.

In the case of `CCNc1cc(C(=O)N[C@@H](Cc2ccccc2)[C@H](O)CNCCc2ccccc2)cc(N2CCCC2=O)c1`, the outcome was inactive.

With `COc1cc(C(F)(F)F)c2cc(CNCCCNc3nc4ccccc4[nH]3)[nH]c2c1`, the result was inactive.

`FC(F)(F)c1cccc(CNCCCCCNCc2ccc(Cl)cc2)c1`: the outcome was inactive.

In the case of `CC(=O)Nc1ccc(CN2Cc3ccc(NC(=O)Nc4ccc(Oc5ccccc5)cc4)cc3C2)s1`, the result was inactive.

Regarding `COCc1cccc(-c2cc(-c3ccc(S(C)(=O)=O)cc3)cnc2N)c1`, the outcome was inactive.
